RGS4 inh = blocks human RGS4-accelerated GTP hydrolysis | P49798 | 390,000 tested, 0.039% active | Transcreener GDP fluorescence polarization, RGS4-accelerated GTP hydrolysis | Potency, µM (doses to about 114 µM), usual class: inhibitors; note: nearly all actives have a fitted effect of over 75% in size
Target sequence (P49798 whole entry, looked up): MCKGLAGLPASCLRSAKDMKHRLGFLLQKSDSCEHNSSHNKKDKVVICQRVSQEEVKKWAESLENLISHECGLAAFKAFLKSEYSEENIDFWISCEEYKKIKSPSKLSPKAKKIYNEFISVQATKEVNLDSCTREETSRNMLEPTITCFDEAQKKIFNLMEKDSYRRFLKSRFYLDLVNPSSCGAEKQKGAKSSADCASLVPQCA
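MLSMR compounds (23 nl, pin-transferred) preincubated 10 min at room temperature with a 500nM (2x) first reagent, then RGS4 at 900nM (2x) plus Transcreener GDP mix added; fluorescence polarization (620/688 nm) read before and after 90 min at 30 °C.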
PTHR1 agonist = PTHR1 (human) receptor agonism. AID 743266. Q03431. 410,000 tested, 0.075% active. HEK293 GP2 PTHR1 cells, GloSensor cAMP luminescence, 1 h. Potency, µM (titrated, usually from 115 µM), usual class: activators; note: nearly all actives have a fitted effect of over 55% in size
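HEK-293-derived GP2 cells expressing PTHR1 and a GloSensor cAMP reporter, 3,000/well, plated overnight, given luciferin plus IBMX (each 0.5 mM as added) for 1 h at 37 °C, then compound for 1 h at 37 °C. Luminescence was read after 15 min at room temperature.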
B2AR arrestin = recruits beta-arrestin to the human beta2-adrenergic receptor | 330,000 tested, 0.02% active | Potency, µM (series often up to 46.1 µM), hits mostly activators | beta-arrestin recruitment to beta2AR, cell-based reporter | AID 492947; note: nearly all actives have a fitted effect of over 65% in size
DRD3 antagonist = antagonists of human D3 dopamine receptor; P35462; D3R cells, DiscoveRx beta-arrestin luminescence, antagonist mode; active compounds read low; max response, negative = inhibition, %; 360,000 tested, 2.5% active; in the data active = max response below about -50%; inconclusive = no clear call, values can overlap the other calls
Target sequence (P35462 whole entry, looked up): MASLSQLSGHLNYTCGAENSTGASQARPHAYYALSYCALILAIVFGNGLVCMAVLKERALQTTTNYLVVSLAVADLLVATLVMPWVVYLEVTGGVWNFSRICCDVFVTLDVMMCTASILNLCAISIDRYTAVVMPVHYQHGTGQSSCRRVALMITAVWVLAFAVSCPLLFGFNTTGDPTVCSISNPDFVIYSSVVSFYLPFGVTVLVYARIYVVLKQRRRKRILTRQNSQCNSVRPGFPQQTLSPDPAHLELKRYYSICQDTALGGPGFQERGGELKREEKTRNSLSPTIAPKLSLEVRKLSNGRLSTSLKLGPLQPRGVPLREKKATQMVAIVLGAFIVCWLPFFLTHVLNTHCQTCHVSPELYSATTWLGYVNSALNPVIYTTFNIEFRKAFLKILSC
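Cells expressing the human receptor were seeded at 1500 cells/well, incubated overnight at 37 degrees C in 5% CO2, then exposed to library compounds with dopamine controls for 90 minutes at 37 degrees C before luminescent detection.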
DRD3 agonist = D3 dopamine receptor (human) agonism; 410,000 tested, 0.58% active; max activation, %; D3R DiscoveRx beta-arrestin cells, luminescence, 90 min; P35462; AID 652048; in the data active = max activation above about 30%
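Agonist-mode cell screen: cells plated at 1500/well and incubated overnight at 37 °C, then exposed to library compounds for 90 min at 37 °C. Detection reagent was added for 30–60 min at room temperature, and luminescence was read.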
BRCA1 expr up = increases BRCA1 expression; MCF7-BRCA1-FFLuc reporter, luminescence, 48 h; response scale: scaled: vehicle 0%, 10 µM genistein 100%; Potency, µM (titrated, usually from 46.1 µM), actives largely listed as activators; 380,000 tested, 1.1% active; AID 624202; note: nearly all actives have a fitted effect of over 80% in size
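MCF7-BRCA1-FFLuc, 2000 cells/well; 2 h attach, 37 °C/5% CO2; compound 48 h; luciferase substrate 15 min; luminescence end-point. Norm. to genistein 10 microM max activation and DMSO; concentration-response curves fitted.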
Numbers stand for hits; [ ] = another dose, or the depositor's remark. Shown are actives, neighbours in structure and some others; about 3.7% of the full set was active somewhere. Unless noted, calls come from the whole dose curve; as a rule, active = well fitted curve in the direction sought with a large enough effect; inconclusive = small, poorly fitted or top-dose-only effect, or another doubt; inactive = no such curve, though single readings can be large; an effect the other way counts as inactive or inconclusive.

Cc1ccc(-n2c(=O)c3c4c(sc3n(CC(=O)Nc3cccc(Cl)c3)c2=O)CCCCC4)cc1C was read as RGS4 inh inactive, PTHR1 agonist inactive, DRD3 agonist inactive and BRCA1 expr up inactive.
`O=C(CSc1nc2ccccc2[nH]1)c1ccccc1F` gave RGS4 inh inactive, PTHR1 agonist inactive, B2AR arrestin inactive, DRD3 antagonist inactive, DRD3 agonist inactive and BRCA1 expr up 2µM.
Screening Nc1ccc(C#Cc2ccccc2)cc1 returned RGS4 inh inactive, PTHR1 agonist inactive, B2AR arrestin inactive, DRD3 antagonist inactive, DRD3 agonist inactive and BRCA1 expr up inactive.
O=C(CCN1CCCCCC1)c1ccccc1 was read as RGS4 inh inactive[11.4 µM], PTHR1 agonist inactive, B2AR arrestin inactive, DRD3 antagonist inactive, DRD3 agonist inactive and BRCA1 expr up inactive.
`C/C=C\C=C/C(=O)Nc1cccc(C2=NOC3(C2)C[C@H](C(N)=O)N(C(=O)CC)C3)c1` (stereo not given in full) gave RGS4 inh inconclusive, PTHR1 agonist inactive, B2AR arrestin inactive, DRD3 antagonist inactive, DRD3 agonist 31 and BRCA1 expr up inactive.
Screening CC(=O)Nc1nc(COc2ccc3ccccc3c2)cs1 returned RGS4 inh inactive, PTHR1 agonist inactive, B2AR arrestin inactive, DRD3 antagonist inactive, DRD3 agonist inactive and BRCA1 expr up inactive[1.84 µM].
For Fc1ccc(CN2CC[C@H]3C=CCc4cccc(c43)C2)cc1 the results were RGS4 inh inactive, PTHR1 agonist inactive, B2AR arrestin inactive, DRD3 antagonist -53, DRD3 agonist inactive and BRCA1 expr up inactive.
Screening CN(C(=O)c1ccc(OC2CCN(CCc3ccccc3)CC2)cc1)C1CCOCC1 returned RGS4 inh inactive, PTHR1 agonist inactive, B2AR arrestin inactive, DRD3 antagonist -82.5, DRD3 agonist inactive and BRCA1 expr up inactive.
For N#C/C(=C\c1ccco1)C(=O)NCc1ccccc1 the results were RGS4 inh inactive, PTHR1 agonist inactive, B2AR arrestin inactive, DRD3 antagonist inactive, DRD3 agonist inactive and BRCA1 expr up inactive.
`O=C(Cn1c(SCc2ccccc2F)nc2ccncc21)Nc1ccccc1C(F)(F)F` gave RGS4 inh inactive, PTHR1 agonist inactive, DRD3 agonist inactive and BRCA1 expr up inactive.
`CCc1nc(-c2cc(S(=O)(=O)N3CCN(c4ccccc4OC)CC3)ccc2OC)no1` gave RGS4 inh inactive, PTHR1 agonist inactive and DRD3 agonist inactive.
Screening Nc1ccccc1C#Cc1ccc2[nH]ccc2c1 returned RGS4 inh inactive, PTHR1 agonist inactive, DRD3 antagonist inactive, DRD3 agonist inactive and BRCA1 expr up 10µM.
For CCc1ccc(CNCc2cccs2)cc1 the results were RGS4 inh inactive, PTHR1 agonist inactive, B2AR arrestin inactive, DRD3 antagonist inactive, DRD3 agonist inactive and BRCA1 expr up inactive.
O=S(=O)(c1cccs1)N1CCCc2cccc(O)c21 was read as RGS4 inh inactive, PTHR1 agonist inactive, B2AR arrestin inactive, DRD3 antagonist -73, DRD3 agonist inactive and BRCA1 expr up 13µM.
`O=C(NC(=S)Nc1ccc(CN2CCOCC2)cc1)c1ccc([N+](=O)[O-])cc1` gave RGS4 inh inactive, PTHR1 agonist inactive, B2AR arrestin inactive, DRD3 antagonist -50, DRD3 agonist inactive and BRCA1 expr up inactive.
CCOC(=O)C1(CCOC)CCN(C2C3CC4CC(C3)CC2C4)CC1 (stereo not given) was read as RGS4 inh inactive, PTHR1 agonist inactive, B2AR arrestin inactive, DRD3 antagonist inactive, DRD3 agonist inactive and BRCA1 expr up inactive.
Screening CNC(=O)C1CCC(Cn2c(=O)c3sccc3n(CC(=O)Nc3ccc(C)cc3C)c2=O)CC1 (stereo not given) returned RGS4 inh inactive, PTHR1 agonist inactive and DRD3 agonist inactive.
For O=C(C[n+]1ccccc1)N1CCCc2ccccc21 the results were RGS4 inh inactive, PTHR1 agonist inactive, B2AR arrestin inactive, DRD3 antagonist -53, DRD3 agonist inactive and BRCA1 expr up inactive.
Screening COc1ccccc1NC(=O)C1CCCN1C(=O)NC1CCCCC1 (stereo not given) returned RGS4 inh inactive, PTHR1 agonist inactive, B2AR arrestin inactive, DRD3 antagonist inactive, DRD3 agonist inactive and BRCA1 expr up inactive.
COc1ccc(C(=O)Cn2cnc3ccc(Cl)cc3c2=O)cc1F was read as RGS4 inh inactive, PTHR1 agonist inactive, B2AR arrestin inactive, DRD3 antagonist inactive, DRD3 agonist inactive and BRCA1 expr up inactive.
For O=C(COC(=O)c1ccc(Cl)nc1)NCCNC(=O)COC(=O)c1ccc(Cl)nc1 the results were RGS4 inh inactive, PTHR1 agonist inactive, B2AR arrestin inactive, DRD3 antagonist inactive, DRD3 agonist inactive and BRCA1 expr up inactive.
Screening OB(O)c1ccc(Cl)s1 returned RGS4 inh inactive and BRCA1 expr up inactive.
`COc1ccc(OCCCN(C)Cc2ccccc2)cc1` gave RGS4 inh inactive, PTHR1 agonist inactive, B2AR arrestin inactive, DRD3 antagonist inactive, DRD3 agonist inactive and BRCA1 expr up inactive.
For COc1cccc2c1O/C(=N\O)C(C(=O)Nc1cccc(Br)c1)C2 (stereo not given) the results were RGS4 inh inactive, PTHR1 agonist inactive, B2AR arrestin inactive, DRD3 antagonist -53.8, DRD3 agonist inactive and BRCA1 expr up inactive.
`COc1cc(NC(=O)/C=C/c2ccccc2[N+](=O)[O-])cc(OC)c1` gave RGS4 inh inactive, PTHR1 agonist inactive, B2AR arrestin inactive, DRD3 antagonist inactive, DRD3 agonist inactive and BRCA1 expr up inactive.
Cc1ccc(NS(=O)(=O)c2cc([N+](=O)[O-])ccc2NNC(=S)Nc2cccc(Cl)c2)c(C)c1 was read as RGS4 inh inconclusive, PTHR1 agonist inactive, B2AR arrestin inactive, DRD3 antagonist -73, DRD3 agonist inactive and BRCA1 expr up inactive.
`c1ccc(CCSc2ncnc3nc[nH]c23)cc1` gave RGS4 inh inactive, PTHR1 agonist inactive, B2AR arrestin inactive, DRD3 antagonist inactive, DRD3 agonist inactive and BRCA1 expr up 3.16µM.
`O=C(O)CC(CCc1ccccc1)OC1OC(CO)C(O)C(O)C1O` (stereo not given) gave RGS4 inh inactive, PTHR1 agonist inactive, B2AR arrestin inactive, DRD3 antagonist inactive, DRD3 agonist 32.9 and BRCA1 expr up inactive.

Compound activity deposited in PubChem by National Center for Advancing Translational Sciences (NCATS).
